Five compounds from PubChem BioAssay (NCATS) can be followed below.

SMILES strings stand for the structures. Results filed as inconclusive are left out. Activity calls are given as the source filed them. Unless noted, calls follow the shape of the dose curve; as a rule, active = well fitted curve in either direction with a large enough effect (not every such curve was filed as active); inconclusive = small, poorly fitted or top-dose-only effect, or another doubt; inactive = flat fitted curve, though single readings scatter. Where only a bound is given, the exact number is not on record here.

Test [1] concerns the target Lysosomal acid glucosylceramidase (Homo sapiens) (UniProt P04062). Briefly: Glucocerebrosidase-p2 (AID 348; in the data active = potency below about 10 µM; also: potency is read from the fitted curve at half-maximal effect). The conditions noted are these: purified GBA, blue fluorogenic substrate, 40 min. The method, boiled down: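 Normal human glucocerebrosidase (0.2 nM) with blue fluorogenic substrate (80 uM final) in citrate/phosphate pH 5.9 with 10mM sodium taurocholate, 0.01% tween-20; 40 min RT, NaOH/glycine stop; fluorescence Ex 365/Em 440; AC50 from a titration from 0.6 nM upwards.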

Test [2] in a line: AP1 Signaling Pathway (AID 357).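 Also: ME-180 reporter cells stimulated with EGF at its EC50 level; % is scaled to controls: 0 for no effect and ±100 for the full control effect.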 Conditions: ME-180 AP-1-bla reporter, EGF-induced, beta-lactamase ratio, 5 h; at 7.69 µM (top of the series) unless noted. The method, boiled down: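 Modulation of EGF-driven AP-1 transcription was assessed with a beta-lactamase reporter in ME-180 cells. Compound and EC50 EGF were co-incubated 5 hours at 37 °C before 2.5-hour CCF4 loading at room temperature and dual-emission reading.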

Test [3] has as its target Cytochrome P450 1A2 (Homo sapiens) (UniProt P05177). Briefly: p450-cyp1a2 (AID 410; calls by dose curve; also: potency is read from the fitted curve at half-maximal effect;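 as to activity change, negative = inhibition: -100% = full effect of reference inhibitor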). The conditions noted are these: recombinant CYP1A2, luciferin-ME demethylation, luminescence; series mostly up to 57 µM. The gist of the method:
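Luminescent demethylation readout: Luciferin-ME (100uM, equal to Km) turned over by 20nM CYP1A2 for 60 min at room temperature after NADPH regeneration addition, following 10 min compound preincubation. Normalization used 57 uM furafylline as full inhibition.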

The nature of test [4]: NFAT Signaling Pathway (AID 444).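 Also: carbachol stimulus at about its EC50 of 1 µM final; % is scaled to controls: 0 for no effect and ±100 for the full control effect.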 Conditions: Jurkat NFAT-bla M1, carbachol, beta-lactamase ratio, 5 h; at 7.69 µM (top of the series) unless noted. The gist of the method:
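Jurkat cells carrying an NFAT-driven β-lactamase reporter and co-transfected muscarinic M1 receptor were treated with compound plus carbachol (1 uM final, an EC50 level) for 5 h at 37 °C. CCF4 loading followed for 1 h at RT; 460/530 nm ratio gave %activity.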

A short description of test [5]: Stat Signaling Pathway (AID 446).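 Also: ME-180 cervical cancer cells given 40 pM IL-6 alongside compound; SIE-controlled beta-lactamase reporter measured as 460/530 nm FRET emission ratio; % is scaled to controls: 0 for no effect and ±100 for the full control effect.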 The conditions noted are these: ME-180 (cervical carcinoma) SIE beta-lactamase reporter, IL-6 stimulated, 5 h; at 7.69 µM (top of the series) unless noted. The gist of the method: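 Emission at 460 and 530 nm (excitation 405 nm) reports SIE-controlled beta-lactamase in ME-180 cells. Cells received compound with 40 pM IL-6 for 5 hrs at 37 C; data scaled between 300 pM IL-6 and 125 nM JAK-inhibitor controls.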

In test [6] the target is Glucocorticoid receptor (Homo sapiens) (UniProt P04150). The test can be described thus: GR-EFC Redistribution (AID 451; calls by dose curve; also: potency is read from the fitted curve at half-maximal effect). The conditions noted are these: CHO-K1 GR-EFC translocation, beta-gal luminescence, 2 h. The method, boiled down:
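CHO-K1 cells stably expressing nuclear-localized β-gal enzyme acceptor and GR fused C-terminally to the enzyme donor fragment; ligand-driven nuclear translocation restores β-gal by complementation. Compounds titrated up to 46 uM final, 2 h at 37 °C; luminescence read.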

Test [7] concerns the target Mitogen-activated protein kinase 10 (Mus musculus) (UniProt Q61831). The test can be described thus: JNK3 AlphaScreen Assay (AID 530).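 Also: kinase came from lysate of stimulated human HepG2 cells; signal reports phosphorylation of biotinylated GST-cJun 1-79 at Ser73 with 10 µM ATP; % is scaled to controls: 0 for no effect and ±100 for the full control effect.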 Conditions: JNK3 lysate, c-Jun phosphorylation; series mostly up to 57.1 µM. The method, boiled down:
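Phosphorylation of biotinylated GST-cJun(1-79) at Ser73 is measured by AlphaScreen proximity luminescence. Enzyme is JNK3 in HepG2 lysates activated with interleukin-1beta and tumor necrosis factor alpha; ATP is 10 uM final.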
Background: Bead proximity is the source of the signal in Alpha formats.

The target in test [8] is 3',5'-cyclic-AMP phosphodiesterase 4B (Homo sapiens) (UniProt Q07343). Briefly: qHTS Assay for Inhibitors of PDE-IV (AID 607; active = well fitted activation curve with a large enough effect in the main read-out, with a control signal flat, not every such curve was filed as active; also: % of control where 0% means no effect). Conditions: HEK293 ACTOne CNG channel cells, membrane potential fluorescence; series mostly up to 22.9 µM. The gist of the method:
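The readout is membrane depolarisation from a cAMP-sensing CNG channel, detected with a potential dye at ex 535/em 590. Cells were HEK293-derived (endogenous PDE-IV) at 1000 cells/well, titrated up to 22.9 uM final.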
On the technique in general: In qHTS, concentration-response curves come from the screen itself.

Test [9] deals with Cytochrome P450 3A4 (Homo sapiens) (UniProt P08684). The test can be described thus: qHTS Assay for Inhibitors and Substrates of Cytochrome P450 3A4 (AID 884; active = well fitted curve in the direction sought with a large enough effect; an effect the other way counts as inactive or inconclusive; also: nearly all actives have a fitted effect of over 50% in size; also: potency is read from the fitted curve at half-maximal effect). Conditions: recombinant CYP3A4, Luciferin-PPXE luminescence; series mostly up to 57.1 µM. The method, boiled down:
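Luminescent readout of luciferin produced by CYP3A4 (20 nM) dealkylation of Luciferin-PPXE, 25 uM (its KM). NADPH-driven reaction ran 60 min at RT after 10 min compound preincubation; data scaled to 57 uM ketoconazole as 100% inhibition.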

The target is the same in test [10]. Briefly: qHTS Assay for Activators of Cytochrome P450 3A4 (AID 885; active = well fitted curve in the direction sought with a large enough effect; an effect the other way counts as inactive or inconclusive; also: nearly all actives have a fitted effect of over 65% in size; also: potency is read from the fitted curve at half-maximal effect). Conditions: recombinant CYP3A4, Luciferin-PPXE luminescence, 60 min; series mostly up to 57.1 µM. The method, boiled down:
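Activators are scored by enhanced luminescence from CYP3A4 conversion of luciferin-PPXE (25uM, equal to KM) to luciferin, after 60 min at RT with an NADPH-regenerating system.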

Test [11] deals with Cytochrome P450 2D6 (Homo sapiens) (UniProt P10635). Briefly: qHTS Assay for Inhibitors and Substrates of Cytochrome P450 2D6 (AID 891; active = well fitted curve in the direction sought with a large enough effect; an effect the other way counts as inactive or inconclusive; also: potency is read from the fitted curve at half-maximal effect; nearly all actives have a fitted effect of over 60% in size). The conditions noted are these: recombinant CYP2D6, luciferin-ME EGE luminescence; series mostly up to 57.1 µM. The gist of the method: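 Luminescent read-out of luciferin formed by 5 nM human CYP2D6 demethylating 30 uM Luciferin-ME EGE (Km level) over 60 min at room temperature after NADPH regeneration addition. Data normalized to full inhibition by 1.43 uM quinidine.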

Test [12] is described as follows: qHTS Assay for Lipid Storage Modulators (AID 1519; calls by dose curve). The conditions noted are these: Drosophila S3 cells, BODIPY lipid droplet/cell ratio, laser cytometry, cells loaded with oleic acid; for activity change, negative = inhibition: at 57.5 µM (top of the series). The gist of the method: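 Cells seeded at 5,000 per well were treated with compounds over a concentration series and loaded with oleic acid (400 uM, as added). Lipid droplet fluorescence (488 nm excitation, 500-530 nm channel) was read by laser-scanning cytometry and normalized to 20 uM Triacsin C.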

Test [13] can be described thus: Primary qHTS for small molecule stabilizers of the endoplasmic reticulum resident proteome: Secreted ER Calcium Modulated Protein (SERCaMP) assay (AID 1508630; active = well fitted curve in the direction sought with a large enough effect; an effect the other way counts as inactive or inconclusive; also: % is scaled to controls: 0 for no effect and ±100 for the full control effect). The conditions noted are these: SH-SY5Y GLuc-SERCaMP (Gaussia luciferase released on ER calcium loss) secretion, thapsigargin, luminescence; series mostly up to 38.4 µM. The method, boiled down:
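The SH-SY5Y reporter protocol was run at 3 concentrations up to 38.3 uM (primary) or 11 concentrations (follow-up): 16 h compound, 100 nM thapsigargin for 4 h, then extracellular luciferase luminescence.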

For test [14], the target named is Cytochrome P450 2C19 (Homo sapiens) (UniProt P33261). Briefly: qHTS Assay for Inhibitors and Substrates of Cytochrome P450 2C19 (AID 899; active = well fitted curve in the direction sought with a large enough effect; an effect the other way counts as inactive or inconclusive; also: potency is read from the fitted curve at half-maximal effect; nearly all actives have a fitted effect of over 60% in size). Conditions: recombinant CYP2C19, luciferin-H EGE luminescence; series mostly up to 57.1 µM. The method, boiled down:
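Human CYP2C19 (5nM) with Luciferin-H EGE at 10uM (its KM) in 50mM KPO4 was preincubated with compound for 10 min at 37C. NADPH regeneration started a 60 min 37C reaction. Luciferin was read by luminescence, normalized to 57uM ketoconazole.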

Test [15] can be described thus: Confirmation and Secondary Assay for Modulators of Hemoglobin Beta Chain Splicing at IVS2 654 locus (AID 910; active = well fitted curve in the direction sought with a large enough effect; an effect the other way counts as inactive or inconclusive;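 also: per-well total GFP intensity by laser scanning cytometry after 2-day treatment; % of control where 0% means no effect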). The conditions noted are these: HeLa EGFP-654 splicing reporter, GFP fluorescence, 48 h; series mostly up to 38.3 µM. The gist of the method:
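HeLa cells stably carrying EGFP interrupted by mutant beta-globin IVS2-654 intron (CMV-driven) were treated with compound for 2 days at 37C; corrected splicing was scored as total peak GFP intensity per well (488 nm excitation, 500-520 nm emission).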

A short description of test [16]: Confirmation and Secondary Assay for Modulators of Hemoglobin Beta Chain Splicing at IVS2 705 locus (AID 930; active = well fitted curve in the direction sought with a large enough effect; an effect the other way counts as inactive or inconclusive;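 also: HeLa cells stably expressing the EGFP-705 splicing reporter; GFP fluorescence per well restored by corrected splicing of the IVS2-705 intron in EGFP; % of control where 0% means no effect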). The conditions noted are these: HeLa EGFP-705 splicing reporter, GFP fluorescence, 48 h; series mostly up to 38.3 µM. The method, boiled down: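 HeLa IVS2-705 EGFP reporter cells, 500/well, compound 2 d at 37C; correct splicing yields fluorescent EGFP. Control: 500 nM antisense PNA. Read-out: total peak GFP intensity.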

Setting [17] is: measured here: cell count channel max response.
Where [18] appears, read: measured here: lipid channel max response.

Lysosomal acid glucosylceramidase (Homo sapiens), sequence (P04062 whole entry, looked up): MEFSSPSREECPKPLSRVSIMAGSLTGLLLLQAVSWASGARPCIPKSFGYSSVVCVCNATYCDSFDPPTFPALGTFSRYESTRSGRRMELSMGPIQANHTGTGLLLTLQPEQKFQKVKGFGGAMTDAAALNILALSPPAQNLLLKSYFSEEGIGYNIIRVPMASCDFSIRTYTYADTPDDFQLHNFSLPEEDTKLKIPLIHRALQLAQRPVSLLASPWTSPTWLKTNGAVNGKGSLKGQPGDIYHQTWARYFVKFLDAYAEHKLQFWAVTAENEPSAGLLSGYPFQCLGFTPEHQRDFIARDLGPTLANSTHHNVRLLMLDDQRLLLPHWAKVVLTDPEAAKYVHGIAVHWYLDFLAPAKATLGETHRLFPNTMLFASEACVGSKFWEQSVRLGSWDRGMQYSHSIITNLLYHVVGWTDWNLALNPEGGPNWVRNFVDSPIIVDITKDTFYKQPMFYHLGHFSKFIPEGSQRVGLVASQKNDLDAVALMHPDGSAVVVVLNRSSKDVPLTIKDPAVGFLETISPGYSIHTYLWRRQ
Cytochrome P450 3A4 (Homo sapiens), sequence (P08684 whole entry, looked up): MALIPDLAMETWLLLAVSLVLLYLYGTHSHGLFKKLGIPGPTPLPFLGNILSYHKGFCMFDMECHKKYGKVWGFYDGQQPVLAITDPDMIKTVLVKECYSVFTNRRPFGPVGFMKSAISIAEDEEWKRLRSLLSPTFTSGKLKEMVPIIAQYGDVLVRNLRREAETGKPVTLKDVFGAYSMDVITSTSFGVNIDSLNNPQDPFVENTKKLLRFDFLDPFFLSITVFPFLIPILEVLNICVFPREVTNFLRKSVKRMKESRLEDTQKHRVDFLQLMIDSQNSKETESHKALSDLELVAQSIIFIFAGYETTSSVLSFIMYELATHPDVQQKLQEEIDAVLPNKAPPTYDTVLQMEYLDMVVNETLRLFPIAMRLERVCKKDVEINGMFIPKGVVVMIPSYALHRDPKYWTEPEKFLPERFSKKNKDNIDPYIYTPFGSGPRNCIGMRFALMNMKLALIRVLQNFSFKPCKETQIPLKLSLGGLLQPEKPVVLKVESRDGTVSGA
Glucocorticoid receptor (Homo sapiens), sequence (P04150 whole entry, looked up, the tested form may be a part): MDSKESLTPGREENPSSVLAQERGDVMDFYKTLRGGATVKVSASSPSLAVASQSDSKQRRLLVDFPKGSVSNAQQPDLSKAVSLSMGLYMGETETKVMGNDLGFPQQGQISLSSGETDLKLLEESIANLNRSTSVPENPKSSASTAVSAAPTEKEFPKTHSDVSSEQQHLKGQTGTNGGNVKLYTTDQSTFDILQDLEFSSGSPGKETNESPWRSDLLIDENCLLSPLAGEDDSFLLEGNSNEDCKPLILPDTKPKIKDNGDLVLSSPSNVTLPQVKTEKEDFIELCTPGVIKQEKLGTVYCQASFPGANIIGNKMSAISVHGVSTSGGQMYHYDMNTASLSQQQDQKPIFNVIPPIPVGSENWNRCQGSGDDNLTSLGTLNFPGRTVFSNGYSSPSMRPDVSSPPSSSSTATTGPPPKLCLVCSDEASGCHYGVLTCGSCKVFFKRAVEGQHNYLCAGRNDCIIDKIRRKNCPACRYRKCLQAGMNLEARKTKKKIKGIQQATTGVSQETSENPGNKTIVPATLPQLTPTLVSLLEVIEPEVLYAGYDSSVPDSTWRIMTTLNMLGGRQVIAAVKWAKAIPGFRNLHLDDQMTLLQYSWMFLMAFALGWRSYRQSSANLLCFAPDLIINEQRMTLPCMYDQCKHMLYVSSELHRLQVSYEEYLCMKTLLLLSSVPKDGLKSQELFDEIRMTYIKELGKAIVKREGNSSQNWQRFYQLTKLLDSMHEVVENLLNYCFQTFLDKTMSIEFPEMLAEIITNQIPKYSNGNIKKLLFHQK
Cytochrome P450 1A2 (Homo sapiens), sequence (P05177 whole entry, looked up): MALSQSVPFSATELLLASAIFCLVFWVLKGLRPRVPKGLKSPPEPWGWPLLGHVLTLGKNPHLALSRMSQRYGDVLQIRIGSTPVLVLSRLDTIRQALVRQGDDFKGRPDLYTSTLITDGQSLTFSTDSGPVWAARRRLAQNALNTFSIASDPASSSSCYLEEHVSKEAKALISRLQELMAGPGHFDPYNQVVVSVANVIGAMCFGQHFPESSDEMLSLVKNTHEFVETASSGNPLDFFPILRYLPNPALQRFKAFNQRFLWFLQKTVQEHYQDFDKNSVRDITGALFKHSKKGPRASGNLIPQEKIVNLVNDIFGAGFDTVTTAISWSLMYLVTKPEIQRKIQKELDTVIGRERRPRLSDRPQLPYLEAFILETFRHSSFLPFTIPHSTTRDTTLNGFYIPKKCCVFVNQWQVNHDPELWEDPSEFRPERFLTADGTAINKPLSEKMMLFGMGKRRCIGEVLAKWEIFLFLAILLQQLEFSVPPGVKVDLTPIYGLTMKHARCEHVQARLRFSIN
3',5'-cyclic-AMP phosphodiesterase 4B (Homo sapiens), sequence (Q07343 whole entry, looked up): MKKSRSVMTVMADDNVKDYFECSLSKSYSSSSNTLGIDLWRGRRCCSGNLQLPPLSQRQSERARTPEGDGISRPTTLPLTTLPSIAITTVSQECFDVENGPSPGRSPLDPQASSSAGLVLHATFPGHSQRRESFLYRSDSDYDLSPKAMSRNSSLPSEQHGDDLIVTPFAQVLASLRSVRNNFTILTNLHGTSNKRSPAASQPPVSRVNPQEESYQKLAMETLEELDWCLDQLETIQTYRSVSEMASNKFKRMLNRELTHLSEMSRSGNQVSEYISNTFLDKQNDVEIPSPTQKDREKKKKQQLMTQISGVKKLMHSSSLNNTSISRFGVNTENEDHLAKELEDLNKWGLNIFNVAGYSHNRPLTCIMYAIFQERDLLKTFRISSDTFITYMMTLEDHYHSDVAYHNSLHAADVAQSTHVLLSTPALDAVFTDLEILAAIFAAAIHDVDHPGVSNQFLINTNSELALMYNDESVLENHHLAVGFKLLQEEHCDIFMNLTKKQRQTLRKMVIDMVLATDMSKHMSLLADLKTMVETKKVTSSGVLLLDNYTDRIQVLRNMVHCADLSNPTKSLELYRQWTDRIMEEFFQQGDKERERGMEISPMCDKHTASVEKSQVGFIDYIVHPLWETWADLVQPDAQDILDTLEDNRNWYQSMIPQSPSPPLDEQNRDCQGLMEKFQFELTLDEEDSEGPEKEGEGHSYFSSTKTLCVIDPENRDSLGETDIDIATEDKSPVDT
Cytochrome P450 2D6 (Homo sapiens), sequence (P10635 whole entry, looked up): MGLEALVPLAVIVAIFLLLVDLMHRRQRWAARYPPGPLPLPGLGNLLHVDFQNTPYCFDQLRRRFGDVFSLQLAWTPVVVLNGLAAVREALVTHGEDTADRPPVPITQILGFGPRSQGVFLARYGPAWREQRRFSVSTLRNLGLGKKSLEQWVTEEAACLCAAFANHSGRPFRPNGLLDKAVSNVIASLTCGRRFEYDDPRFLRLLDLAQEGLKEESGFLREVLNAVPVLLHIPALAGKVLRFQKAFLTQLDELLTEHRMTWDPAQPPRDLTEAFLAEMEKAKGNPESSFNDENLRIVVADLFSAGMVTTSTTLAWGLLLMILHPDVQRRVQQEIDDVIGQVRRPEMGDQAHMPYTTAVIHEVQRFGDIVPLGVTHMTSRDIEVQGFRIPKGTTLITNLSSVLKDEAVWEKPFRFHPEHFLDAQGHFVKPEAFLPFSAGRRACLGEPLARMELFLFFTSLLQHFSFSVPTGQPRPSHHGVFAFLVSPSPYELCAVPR
Cytochrome P450 2C19 (Homo sapiens), sequence (P33261 whole entry, looked up): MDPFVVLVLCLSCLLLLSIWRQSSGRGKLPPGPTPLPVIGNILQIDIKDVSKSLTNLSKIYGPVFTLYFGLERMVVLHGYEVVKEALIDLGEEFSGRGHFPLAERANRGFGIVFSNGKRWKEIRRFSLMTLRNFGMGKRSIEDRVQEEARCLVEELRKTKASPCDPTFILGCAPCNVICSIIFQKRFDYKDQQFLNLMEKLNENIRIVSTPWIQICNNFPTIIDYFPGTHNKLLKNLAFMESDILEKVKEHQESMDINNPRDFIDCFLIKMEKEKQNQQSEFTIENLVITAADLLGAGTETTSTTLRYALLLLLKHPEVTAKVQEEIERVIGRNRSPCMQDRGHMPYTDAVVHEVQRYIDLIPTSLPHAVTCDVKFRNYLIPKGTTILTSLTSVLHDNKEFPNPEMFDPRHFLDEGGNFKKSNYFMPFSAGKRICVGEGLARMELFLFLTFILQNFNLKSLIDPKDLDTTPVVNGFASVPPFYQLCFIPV

Regarding `COC(=O)N1CCC2(CC1)CN(C(c1ccccc1)c1ccccc1)C2`, the Potency was > 11.4 µM (inactive) in [1], > 46 µM (inactive) in test [6], 0.794 µM (active) in [10] and 0.794 µM (active) in test [11]. Moreover, the values for the activity change, negative = inhibition in [2], in test [4] and in test [12] were 3.69% (inactive), -16.9% (inactive) and -2.77% (inactive), respectively. Moreover, the Potency entry in test [3], in test [8], in [9] and in test [13] was “inactive” each time. In addition, in test [5], the activity, negative = inhibition is 5.28% (inactive). Moreover, in [7], the compound was classed as inactive. The max response came to 5.36% in test [12] (setting [17]) and 5.91% in test [12] (setting [18]).
On to `O=C(c1cc(C(F)(F)F)cc(C(F)(F)F)c1)N1CCC2(CC1)CN(c1ccccc1)C2`, for which the Potency was > 11.4 µM (inactive) in [1], > 46 µM (inactive) in test [6] and 3.98 µM (active) in test [10]. Also, the results for the activity change, negative = inhibition in test [2], in test [4] and in test [12] were 29.9% (inactive), -25.4% (inactive) and -8.64% (inactive), respectively. Also, the Potency entry in [3], in test [8], in test [9] and in test [13] was “inactive” each time. Moreover, in test [5], the activity, negative = inhibition is 2.58% (inactive). In addition, the result in [7] was inactive. For the same compound, the max response was 5.35% in test [12] (setting [17]) and -1.3% in test [12] (setting [18]).
Regarding `CC(=O)N1CCC2(CCCN(c3ccccc3)C2)CC1`, the values for the Potency in test [1] and in test [6] were > 11.4 µM (inactive) and > 46 µM (inactive), respectively. In addition, the activity change, negative = inhibition was -11.7% (inactive) in test [2], 9.86% (inactive) in test [4] and 1.01% (inactive) in [12]. The Potency result in [3], in test [8], in [10] and in [13] was “inactive” each time. Also, in test [5], the activity, negative = inhibition was -0.0216% (inactive). In [7], the result was inactive. Also, the max response is 9.92% in test [12] (setting [17]) and 12.8% in test [12] (setting [18]).
In the case of `O=C(c1cnccn1)N1CCC[C@@]2(CCN(c3ccccc3)C2)C1`, the Potency was > 11.4 µM (inactive) in [1], 15.8 µM (active) in test [3], > 46 µM (inactive) in test [6] and 7.94 µM (active) in test [9]. The activity change, negative = inhibition in [2] is -15.8% (inactive); in test [4], -3.48% (inactive); in [12] it was -0.338% (inactive). Further, the activity, negative = inhibition in [5] is -3.78% (inactive). Also, in test [7], the result was inactive. Besides, the Potency entry in test [8], in [10] and in test [13] was “inactive” each time. Besides, the max response in test [12] (setting [17]) turned out to be 17%; in test [12] (setting [18]), 18.8%.
`Cc1cccc(CNc2ccnc(-c3cccnc3)n2)c1`: the Potency in test [1] was > 11.4 µM (inactive); in test [3] it was 0.126 µM (active); in [6], > 46 µM (inactive); in [9], 0.501 µM (active); in test [11], 0.631 µM (active); in test [14], 2.51 µM (active). The figures for the activity change, negative = inhibition in [2], in test [4] and in test [12] were -18.1% (inactive), 10.6% (inactive) and 8.22% (inactive), respectively. Moreover, the activity, negative = inhibition in test [5] was 1.1% (inactive). Moreover, the result in test [7], in test [15] and in test [16] was inactive. The Potency result in test [8], in test [10] and in test [13] was “inactive” throughout. The max response in test [12] (setting [17]) was -7.71%; in test [12] (setting [18]), -5.64%.
